Measurements: PubChem BioAssay AID1159580 (chemical genetic matrix, 2015)
The whole screen tested about 5,500 compounds, of which about 2,000 (36%) were called active. Roughly 18% stayed inconclusive and do not appear here. Cut-off read from the data, not from the text of the source: active = normalized growth mostly below about 0.91 (no sharp cut-off); inconclusive = no clear call, values can overlap the other calls; inactive = mostly above about 0.92. Some of the results follow.

Assay: chemical genetic growth profiling, strain panel (AID 1159580);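 note: tested at 20 µM; growth read once vehicle control cultures reached saturation at 30 °C; 1 = growth at the plate median or of vehicle wells; lower values mean less growth of the strain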
Conditions: growth OD
[1] = S. cerevisiae deletion strains, locus YAL013W, strain DEP1, stronger effect = lower value
[2] = S. cerevisiae deletion strains, locus YNL128W, strain TEP1, stronger effect = lower value
[3] = S. cerevisiae deletion strains, locus YPL241C, strain CIN2, stronger effect = lower value

Measured: normalized growth

Nc1ncn(C2OC(CO)C(O)C2O)c(=O)n1 (stereo unspecified)
inactive: [1] 1.02 | S. cerevisiae deletion strains, locus YAL040C, strain CLN3, stronger effect = lower value 0.999 | S. cerevisiae deletion strains, locus YCL061C, strain MRC1 (second series), stronger effect = lower value 0.999 | S. cerevisiae deletion strains, locus YER002W, strain NOP16, stronger effect = lower value 0.997 | [2] 0.994 | S. cerevisiae deletion strains, locus YNL175C, strain NOP13, stronger effect = lower value 0.992 | S. cerevisiae deletion strains, locus YNL197C, strain WHI3, stronger effect = lower value 1.01 | S. cerevisiae deletion strains, locus YNL224C, strain SQS1, stronger effect = lower value 0.988 | S. cerevisiae deletion strains, locus YOR083W, strain WHI5 (second series), stronger effect = lower value 1 | [3] 1

NCCCCCCNS(=O)(=O)c1cccc2c(Cl)cccc12
inactive: [1] 1 | S. cerevisiae deletion strains, locus YBR021W, strain FUR4, stronger effect = lower value 1 | S. cerevisiae deletion strains, locus YBR229C, strain ROT2, stronger effect = lower value 0.982 | S. cerevisiae deletion strains, locus YCL029C, strain bik1, stronger effect = lower value 0.983 | S. cerevisiae deletion strains, locus YDL035C, strain GPR1, stronger effect = lower value 0.989 | S. cerevisiae deletion strains, locus YDL074C, strain BRE1, stronger effect = lower value 1.02 | S. cerevisiae deletion strains, locus YDL101C, strain DUN1, stronger effect = lower value 0.991 | S. cerevisiae deletion strains, locus YDL134C, strain PPH21, stronger effect = lower value 0.985 | S. cerevisiae deletion strains, locus YDL185W, strain tfp1, stronger effect = lower value 0.986 | S. cerevisiae deletion strains, locus YDL192W, strain arf1, stronger effect = lower value 0.996 | S. cerevisiae deletion strains, locus YDR101C, strain arx1, stronger effect = lower value 0.997 | S. cerevisiae deletion strains, locus YDR150W, strain NUM1, stronger effect = lower value 0.987 | S. cerevisiae deletion strains, locus YDR162C, strain NBP2, stronger effect = lower value 1.01 | S. cerevisiae deletion strains, locus YDR318W, strain mcm21, stronger effect = lower value 0.973 | S. cerevisiae deletion strains, locus YDR388W, stronger effect = lower value 0.99 | S. cerevisiae deletion strains, locus YDR502C, strain sam2, stronger effect = lower value 0.984 | S. cerevisiae deletion strains, locus YEL061C, strain CIN8, stronger effect = lower value 0.995 | S. cerevisiae deletion strains, locus YER110C, stronger effect = lower value 0.99 | S. cerevisiae deletion strains, locus YER155C, strain BEM2, stronger effect = lower value 1.01 | S. cerevisiae deletion strains, locus YER167W, strain BCK2, stronger effect = lower value 0.979 | S. cerevisiae deletion strains, locus YGL078C, strain dbp3, stronger effect = lower value 0.998 | S. cerevisiae deletion strains, locus YGL086W, strain mad1, stronger effect = lower value 0.958 | S. cerevisiae deletion strains, locus YGL248W, strain PDE1, stronger effect = lower value 0.968 | S. cerevisiae deletion strains, locus YGR078C, strain PAC10, stronger effect = lower value 1 | S. cerevisiae deletion strains, locus YGR135W, strain pre9, stronger effect = lower value 0.988 | S. cerevisiae deletion strains, locus YGR229C, strain SMI1, stronger effect = lower value 1.01 | S. cerevisiae deletion strains, locus YGR252W, strain gcn5, stronger effect = lower value 0.908 | S. cerevisiae deletion strains, locus YHR030C, strain SLT2, stronger effect = lower value 0.989 | S. cerevisiae deletion strains, locus YHR079C, strain IRE1 (second series), stronger effect = lower value 0.978 | S. cerevisiae deletion strains, locus YHR094C, strain hxt1, stronger effect = lower value 1 | S. cerevisiae deletion strains, locus YHR129C, strain ARP1, stronger effect = lower value 1 | S. cerevisiae deletion strains, locus YHR200W, strain rpn10, stronger effect = lower value 0.979 | S. cerevisiae deletion strains, locus YIL066C, strain RNR3, stronger effect = lower value 0.996 | S. cerevisiae deletion strains, locus YIL073C, strain SPO22, stronger effect = lower value 0.957 | S. cerevisiae deletion strains, locus YIL125W, strain kgd1, stronger effect = lower value 0.997 | S. cerevisiae deletion strains, locus YIR030C, strain dcg1, stronger effect = lower value 0.992 | S. cerevisiae deletion strains, locus YJL095W, strain BCK1, stronger effect = lower value 0.988 | S. cerevisiae deletion strains, locus YJL134W, strain LCB3, stronger effect = lower value 0.995 | S. cerevisiae deletion strains, locus YJL168C, strain set2, stronger effect = lower value 0.994 | S. cerevisiae deletion strains, locus YJL187C, strain SWE1 (second series), stronger effect = lower value 0.993 | S. cerevisiae deletion strains, locus YJR043C, strain POL32, stronger effect = lower value 0.971 | S. cerevisiae deletion strains, locus YJR075W, strain HOC1, stronger effect = lower value 1.02 | S. cerevisiae deletion strains, locus YKL009W, strain mrt4, stronger effect = lower value 0.953 | S. cerevisiae deletion strains, locus YKL068W, stronger effect = lower value 0.999 | S. cerevisiae deletion strains, locus YKL085W, strain MDH1 (second series), stronger effect = lower value 0.991 | S. cerevisiae deletion strains, locus YKL085W, strain MDH1, stronger effect = lower value 0.991 | S. cerevisiae deletion strains, locus YKL190W, strain CNB1, stronger effect = lower value 0.996 | S. cerevisiae deletion strains, locus YKR001C, strain vps1, stronger effect = lower value 0.983 | S. cerevisiae deletion strains, locus YLR039C, strain RIC1, stronger effect = lower value 1.01 | S. cerevisiae deletion strains, locus YLR058C, strain SHM2, stronger effect = lower value 0.988 | S. cerevisiae deletion strains, locus YLR102C, strain apc9, stronger effect = lower value 1 | S. cerevisiae deletion strains, locus YLR262C, strain YPT6, stronger effect = lower value 1.02 | S. cerevisiae deletion strains, locus YLR268W, strain sec22, stronger effect = lower value 0.999 | S. cerevisiae deletion strains, locus YLR330W, strain CHS5, stronger effect = lower value 0.997 | S. cerevisiae deletion strains, locus YLR342W, strain FKS1 (second series), stronger effect = lower value 0.935 | S. cerevisiae deletion strains, locus YLR371W, strain rom2, stronger effect = lower value 0.993 | S. cerevisiae deletion strains, locus YLR418C, strain cdc73, stronger effect = lower value 1 | S. cerevisiae deletion strains, locus YML016C, strain PPZ1, stronger effect = lower value 0.989 | S. cerevisiae deletion strains, locus YML032C, strain rad52, stronger effect = lower value 0.961 | S. cerevisiae deletion strains, locus YML124C, strain tub3, stronger effect = lower value 0.987 | S. cerevisiae deletion strains, locus YMR078C, strain ctf18, stronger effect = lower value 0.98 | S. cerevisiae deletion strains, locus YMR223W, strain ubp8, stronger effect = lower value 0.961 | S. cerevisiae deletion strains, locus YMR263W, strain SAP30, stronger effect = lower value 1.01 | S. cerevisiae deletion strains, locus YMR307W, strain GAS1, stronger effect = lower value 0.942 | S. cerevisiae deletion strains, locus YNL067W, strain RPL9B, stronger effect = lower value 1.01 | [2] 1.01 | S. cerevisiae deletion strains, locus YNL153C, strain GIM3, stronger effect = lower value 1 | S. cerevisiae deletion strains, locus YNL233W, strain BNI4, stronger effect = lower value 0.996 | S. cerevisiae deletion strains, locus YNL250W, strain rad50, stronger effect = lower value 0.981 | S. cerevisiae deletion strains, locus YNL271C, strain bni1, stronger effect = lower value 0.997 | S. cerevisiae deletion strains, locus YNL298W, strain CLA4, stronger effect = lower value 0.983 | S. cerevisiae deletion strains, locus YNL307C, strain MCK1, stronger effect = lower value 0.965 | S. cerevisiae deletion strains, locus YNL322C, strain KRE1, stronger effect = lower value 0.995 | S. cerevisiae deletion strains, locus YNR052C, strain pop2, stronger effect = lower value 0.974 | S. cerevisiae deletion strains, locus YOL006C, strain TOP1, stronger effect = lower value 0.955 | S. cerevisiae deletion strains, locus YOL012C, strain htz1 0.747 | S. cerevisiae deletion strains, locus YOL147C, strain pex11, stronger effect = lower value 0.994 | S. cerevisiae deletion strains, locus YOR061W, strain CKA2, stronger effect = lower value 0.995 | S. cerevisiae deletion strains, locus YOR069W, strain VPS5, stronger effect = lower value 0.988 | S. cerevisiae deletion strains, locus YOR136W, strain idh2, stronger effect = lower value 0.991 | S. cerevisiae deletion strains, locus YOR144C, strain elg1, stronger effect = lower value 0.993 | S. cerevisiae deletion strains, locus YOR184W, strain ser1, stronger effect = lower value 0.961 | S. cerevisiae deletion strains, locus YOR316C, strain cot1, stronger effect = lower value 0.986 | S. cerevisiae deletion strains, locus YPL055C, strain LGE1, stronger effect = lower value 1.04 | [3] 0.998 | S. cerevisiae deletion strains, locus YPR119W, strain clb2, stronger effect = lower value 1 | S. cerevisiae deletion strains, locus YPR141C, strain kar3, stronger effect = lower value 0.999 | S. cerevisiae deletion strains, locus YPR163C, strain tif3, stronger effect = lower value 0.985 | S. cerevisiae deletion strains, locus YPR167C, strain met16, stronger effect = lower value 0.986 | S. cerevisiae deletion strains, strain wtn01, stronger effect = lower value 0.981 | S. cerevisiae strains, strain wild type, stronger effect = lower value 0.997
